According to PubChem BioAssay (EPA / NIEHS):
Results filed as inconclusive are left out. Activity calls are given as the source filed them. How the source made its calls, unless noted: active means hit-call score of the fitted dose curve at least 0.9, where 1 is the maximum; inactive means score below 0.9.

Key:
[1] = ACEA_ER_80hr: ACEA Biosciences xCELLigence Real-Time Cell Analysis on Estrogen Receptor Agonism for Proliferation (AID 2282667; active means hit-call score of the fitted dose curve at least 0.9, where 1 is the maximum); settings: T47D proliferation, impedance (xCELLigence), 80 h
In short: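 Real-time electrical impedance tracked growth of the human breast line T47D, with the 80 h post-dosing value used. Dosing spanned eight 1:4 steps down from a 100 uM final top concentration, run in duplicate.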

[2] = ATG_CRE_CIS: Attagene CIS-FACTORIAL HepG2 Assay for human cAMP Responsive Element (CRE) binding protein 3 (AID 2282926); settings: HepG2 CRE cis-reporter, Attagene multiplexed mRNA; actives raise or lower the signal
In short: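 Assay format: transient reporter transfection of HepG2, 24 h treatment, total RNA isolation with DNase I step. Reporter abundance read by fluorescence after PCR and capillary separation; DMSO-normalised gain or loss fitting.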

[3] = target: CCAAT/enhancer-binding protein beta (Homo sapiens) (UniProt P17676); test: ATG_C_EBP_CIS: Attagene CIS-FACTORIAL HepG2 Assay for human CCAAT/Enhancer Binding Protein (C/EBP) beta (AID 2282927); settings: HepG2 Attagene cis-factorial transcription factor reporter; actives raise or lower the signal
In short: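 Following a 24 h incubation with test chemical, transfected HepG2 cells yielded RNA whose reporter transcripts were quantified by RT-PCR and fluorescent capillary electrophoresis, with DMSO serving as baseline for bidirectional fitting.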

[4] = ATG_CMV_CIS: Attagene CIS-FACTORIAL HepG2 Assay for human CMV (Internal Marker) (AID 2282928); settings: HepG2 CMV promoter reporter, transcription factor profiling; actives raise or lower the signal;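 further: endpoint acts as a background internal control marker rather than a target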
In short: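 Readout: fluorescent reporter cDNA fragments separated by capillary electrophoresis after RT-PCR and HpaI cut. Cells: HepG2 carrying transfected cis-promoter reporter constructs, dosed 24 h. Endpoint serves as background internal-marker control, fit bidirectionally versus DMSO.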

[5] = ATG_DR4_LXR_CIS: Attagene CIS-FACTORIAL HepG2 Assay for human Liver X Receptor (LXR), DR4 submotif (AID 2282929); settings: HepG2 Attagene DR4 cis-reporter, mRNA transcription; actives raise or lower the signal
In short: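 Cells were transfected with multiple reporter transcription units, exposed to chemicals for 24 hours, then lysed for RNA. Reporter mRNA induction was measured by RT-PCR with capillary electrophoresis detection and fitted in both directions relative to DMSO.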

[6] = target: Aryl hydrocarbon receptor (Homo sapiens) (UniProt P35869); test: ATG_Ahr_CIS: Attagene CIS-FACTORIAL HepG2 Assay for human Aryl Hydrocarbon Receptor (Ahr) (AID 2282930); settings: HepG2 AhR cis-factorial reporter transcription; actives raise or lower the signal
In short: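 Values derive from bidirectional fitting against DMSO negative control. Underlying signal: cis-element reporter mRNA in transiently transfected HepG2, harvested 24 h post-dose and measured by RT-PCR plus capillary electrophoresis.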

[7] = ATG_AP_1_CIS: Attagene CIS-FACTORIAL HepG2 Assay for human Activator Protein 1 (AP-1) (AID 2282931); settings: HepG2 Attagene cis-factorial AP-1 reporter mRNA; actives raise or lower the signal
In short: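 Endogenous transcription-factor activity in human HepG2 liver cells is read through a cis-promoter reporter transcript, sampled 24 h after dosing. Detection uses RT-PCR with capillary electrophoresis; values come from bidirectional fitting relative to DMSO.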

[8] = ATG_AP_2_CIS: Attagene CIS-FACTORIAL HepG2 Assay for human Activator Protein 2 (AP-2) (AID 2282932); settings: HepG2 AP-2 cis-reporter, Attagene transcription factor profiling; actives raise or lower the signal
In short: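 Cells (HepG2) transfected with promoter-driven reporter constructs, treated 24 h. Total RNA reverse-transcribed, reporter cDNA PCR-amplified, FAM-labelled by primer extension, digested, resolved by capillary electrophoresis. Activity fitted both directions versus DMSO.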

[9] = ATG_BRE_CIS: Attagene CIS-FACTORIAL HepG2 Assay for human Bone Morphogenetic Protein (BMP) Response Element (BRE) (AID 2282933); settings: HepG2 BMP response element reporter, Attagene transcription factor profiling; actives raise or lower the signal
In short: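 After a 24 h chemical treatment, transiently transfected HepG2 cells were lysed for RNA; reporter transcripts were quantified by fluorescent RT-PCR and capillary electrophoresis, normalised to DMSO.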

[10] = target: Retinoic acid receptor alpha (Homo sapiens) (UniProt P10276); test: ATG_DR5_RAR_CIS: Attagene CIS-FACTORIAL HepG2 Assay for human Retinoic Acid Receptor Alpha (RARE), DR5 submotif (AID 2282934); settings: HepG2 Attagene cis-factorial RARE DR5 reporter, mRNA; actives raise or lower the signal;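 on AC50: reporter responds to endogenous RAR alpha beta and gamma in HepG2 not RARA alone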
In short: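 Endpoint fitted in both directions relative to DMSO as negative control. It reflects DR5 cis-element reporter mRNA induction in transiently transfected HepG2 cells, measured 24 h after dosing through RT-PCR and fluorescent capillary electrophoresis.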

[11] = target: Transcription factor E2F1 (Homo sapiens) (UniProt Q01094); test: ATG_E2F_CIS: Attagene CIS-FACTORIAL HepG2 Assay for human E2F Transcription Factor 1 (AID 2282935); settings: HepG2 Attagene cis-reporter, E2F reporter RNA transcripts; actives raise or lower the signal
In short: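 First, HepG2 cells were transfected with reporter transcription units. Next, they were dosed for 24 h. Then RNA was isolated, converted to cDNA, PCR-amplified, FAM-labeled, HpaI-digested and analyzed by capillary electrophoresis.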

[12] = ATG_E_Box_CIS: Attagene CIS-FACTORIAL HepG2 Assay for human Enhancer Box (E-box) (AID 2282936); settings: HepG2 E-box cis-reporter transcription, actives raise or lower the signal
In short: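 Endogenous transcription factor activity was sensed in human HepG2 liver cells through transfected cis-promoter reporter units. After 24 h of dosing, total RNA was reverse-transcribed and reporter cDNA resolved by capillary electrophoresis.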

[13] = ATG_M_61_CIS: Attagene CIS-FACTORIAL HepG2 Assay for M61 Transcription Factor (Internal Marker) (AID 2282937); settings: HepG2 Attagene CIS-FACTORIAL M61 internal marker reporter; actives raise or lower the signal
In short: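 Cells were transfected with reporter units under cis-regulatory promoters, treated with chemicals for 24 h, then lysed for RNA. Reporter transcripts were quantified by RT-PCR and capillary electrophoresis, and activity was fitted bidirectionally against DMSO.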

[14] = ATG_EGR_CIS: Attagene CIS-FACTORIAL HepG2 Assay for human Early Growth Response 1 (EGR1) (AID 2282938); settings: HepG2 Attagene CIS-FACTORIAL EGR reporter mRNA; actives raise or lower the signal
In short: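 Endogenous TF activity in HepG2 liver cells was gauged through cis-promoter reporter constructs transiently transfected. After 24 h dosing, reporter mRNA was quantified by RT-PCR and capillary electrophoresis, and curves fitted in both directions versus DMSO.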

[15] = ATG_M_19_CIS: Attagene CIS-FACTORIAL HepG2 Assay for M19 Transcription Factor (Internal Marker) (AID 2282939); settings: HepG2 Attagene CIS-FACTORIAL M19 internal marker reporter; actives raise or lower the signal
In short: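 In this multiplexed cell assay, transiently transfected HepG2 reporter units report endogenous transcription-factor activity; after 24 hours of treatment, labelled reporter cDNA fragments are quantified by capillary electrophoresis and fitted bidirectionally against DMSO.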

[16] = ATG_ERE_CIS: Attagene CIS-FACTORIAL HepG2 Assay for Estrogen Response Element (ERE) (AID 2282940); settings: HepG2 ERE cis-reporter, Attagene RNA transcript; actives raise or lower the signal
In short: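 Measuring endogenous transcription factor output, the assay doses transfected HepG2 cells for 24 hours and quantifies reporter transcripts by fluorescent RT-PCR and capillary electrophoresis, with DMSO as baseline.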

[17] = ATG_Ets_CIS: Attagene CIS-FACTORIAL HepG2 Assay for human Erythroblast Transformation Specific (ETS) (AID 2282941); settings: HepG2 ETS cis-reporter transcription, actives raise or lower the signal
In short: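 RT-PCR/capillary electrophoresis fluorescence read-out of reporter mRNA; HepG2 transient multi-reporter transfection; 24 h compound exposure; gain or loss of signal fitted bidirectionally relative to DMSO.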

[18] = target: Hepatocyte nuclear factor 3-beta (Homo sapiens) (UniProt Q9Y261); test: ATG_FoxA2_CIS: Attagene CIS-FACTORIAL HepG2 Assay for human Forkhead box A2 (FOXA2) (AID 2282942); settings: HepG2 cis-reporter transcription factor activity, 24 h; actives raise or lower the signal
In short: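 Endogenous transcription factor activity was read in HepG2 cells carrying transiently transfected cis-promoter reporter units. After 24 h dosing, reporter mRNA was quantified by RT-PCR and capillary electrophoresis, and values fitted bidirectionally versus DMSO.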

[19] = ATG_FoxO_CIS: Attagene CIS-FACTORIAL HepG2 Assay for human Forkhead box O (FoxO) (AID 2282943); settings: HepG2 Attagene cis-reporter, FoxO element, mRNA; actives raise or lower the signal
In short: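 Values reflect reporter mRNA induction or loss in HepG2 cells 24 h post-dosing, fitted bidirectionally with DMSO as negative control and baseline. Detection used RT-PCR and fluorescence capillary electrophoresis.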

[20] = ATG_GATA_CIS: Attagene CIS-FACTORIAL HepG2 Assay for human GATA Binding Protein (AID 2282944); settings: HepG2 GATA cis-element reporter, Attagene multiplex mRNA; actives raise or lower the signal
In short: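 Measures endogenous transcription factor-driven reporter mRNA in HepG2 cells transiently carrying cis-regulated constructs. 24 h dosing; RNA via oligo(dT) reverse transcription, PCR, HpaI digestion, capillary electrophoresis; fitted relative to DMSO.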

Measured: AC50

Sequence of Hepatocyte nuclear factor 3-beta (Homo sapiens) (Q9Y261 whole entry, looked up): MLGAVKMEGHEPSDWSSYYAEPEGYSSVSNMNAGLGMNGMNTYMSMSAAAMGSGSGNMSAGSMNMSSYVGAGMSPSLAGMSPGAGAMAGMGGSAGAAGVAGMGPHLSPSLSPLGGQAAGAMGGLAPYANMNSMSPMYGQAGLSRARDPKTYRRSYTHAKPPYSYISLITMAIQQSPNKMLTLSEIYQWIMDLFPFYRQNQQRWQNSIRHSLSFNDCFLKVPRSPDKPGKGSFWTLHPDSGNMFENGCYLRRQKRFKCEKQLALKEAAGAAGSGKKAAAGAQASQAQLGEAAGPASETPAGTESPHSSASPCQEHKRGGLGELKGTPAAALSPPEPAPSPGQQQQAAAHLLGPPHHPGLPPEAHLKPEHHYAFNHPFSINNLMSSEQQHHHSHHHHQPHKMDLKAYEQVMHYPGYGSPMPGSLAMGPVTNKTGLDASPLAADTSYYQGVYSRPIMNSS
Sequence of CCAAT/enhancer-binding protein beta (Homo sapiens) (P17676 whole entry, looked up): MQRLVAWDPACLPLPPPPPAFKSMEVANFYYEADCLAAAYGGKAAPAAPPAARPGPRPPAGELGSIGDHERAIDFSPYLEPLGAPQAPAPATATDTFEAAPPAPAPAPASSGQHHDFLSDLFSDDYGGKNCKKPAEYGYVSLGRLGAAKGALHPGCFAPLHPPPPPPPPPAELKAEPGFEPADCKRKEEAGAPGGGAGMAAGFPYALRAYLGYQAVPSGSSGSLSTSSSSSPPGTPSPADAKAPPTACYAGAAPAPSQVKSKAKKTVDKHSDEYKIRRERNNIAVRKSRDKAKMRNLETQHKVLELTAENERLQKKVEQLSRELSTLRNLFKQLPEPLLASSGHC
Sequence of Retinoic acid receptor alpha (Homo sapiens) (P10276 whole entry, looked up): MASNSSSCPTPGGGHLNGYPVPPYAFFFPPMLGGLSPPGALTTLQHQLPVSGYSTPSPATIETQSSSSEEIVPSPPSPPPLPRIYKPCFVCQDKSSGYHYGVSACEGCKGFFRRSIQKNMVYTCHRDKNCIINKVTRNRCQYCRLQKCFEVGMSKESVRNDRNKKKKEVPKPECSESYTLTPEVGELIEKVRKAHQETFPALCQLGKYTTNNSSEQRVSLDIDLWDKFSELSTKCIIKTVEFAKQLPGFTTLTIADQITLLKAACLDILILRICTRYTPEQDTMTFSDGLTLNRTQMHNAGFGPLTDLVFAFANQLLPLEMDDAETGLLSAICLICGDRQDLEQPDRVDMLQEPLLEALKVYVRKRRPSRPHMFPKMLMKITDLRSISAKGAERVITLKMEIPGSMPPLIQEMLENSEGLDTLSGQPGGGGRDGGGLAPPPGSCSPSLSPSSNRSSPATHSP
Sequence of Aryl hydrocarbon receptor (Homo sapiens) (P35869 whole entry, looked up): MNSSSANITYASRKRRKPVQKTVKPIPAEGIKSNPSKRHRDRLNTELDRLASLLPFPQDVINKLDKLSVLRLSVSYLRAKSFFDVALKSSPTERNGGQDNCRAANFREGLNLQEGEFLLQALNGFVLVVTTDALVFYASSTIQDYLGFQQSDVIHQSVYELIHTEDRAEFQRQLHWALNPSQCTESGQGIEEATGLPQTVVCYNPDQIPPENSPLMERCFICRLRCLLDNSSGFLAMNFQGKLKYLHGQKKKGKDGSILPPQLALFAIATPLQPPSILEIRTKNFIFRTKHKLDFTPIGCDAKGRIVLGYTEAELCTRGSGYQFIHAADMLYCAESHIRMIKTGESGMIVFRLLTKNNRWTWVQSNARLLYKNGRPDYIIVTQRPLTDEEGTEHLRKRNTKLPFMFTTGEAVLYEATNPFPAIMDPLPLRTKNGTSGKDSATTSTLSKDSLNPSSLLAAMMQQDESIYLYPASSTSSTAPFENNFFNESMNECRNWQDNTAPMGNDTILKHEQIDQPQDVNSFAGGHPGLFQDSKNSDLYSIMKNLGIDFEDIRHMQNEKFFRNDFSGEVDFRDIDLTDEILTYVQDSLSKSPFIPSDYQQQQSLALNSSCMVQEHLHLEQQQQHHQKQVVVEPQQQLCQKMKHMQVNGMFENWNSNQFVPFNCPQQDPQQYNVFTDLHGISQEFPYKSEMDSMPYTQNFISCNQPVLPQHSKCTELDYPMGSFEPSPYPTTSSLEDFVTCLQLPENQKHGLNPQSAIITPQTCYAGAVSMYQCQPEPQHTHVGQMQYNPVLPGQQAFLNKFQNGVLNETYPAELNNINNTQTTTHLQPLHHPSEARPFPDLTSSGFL
Sequence of Transcription factor E2F1 (Homo sapiens) (Q01094 whole entry, looked up): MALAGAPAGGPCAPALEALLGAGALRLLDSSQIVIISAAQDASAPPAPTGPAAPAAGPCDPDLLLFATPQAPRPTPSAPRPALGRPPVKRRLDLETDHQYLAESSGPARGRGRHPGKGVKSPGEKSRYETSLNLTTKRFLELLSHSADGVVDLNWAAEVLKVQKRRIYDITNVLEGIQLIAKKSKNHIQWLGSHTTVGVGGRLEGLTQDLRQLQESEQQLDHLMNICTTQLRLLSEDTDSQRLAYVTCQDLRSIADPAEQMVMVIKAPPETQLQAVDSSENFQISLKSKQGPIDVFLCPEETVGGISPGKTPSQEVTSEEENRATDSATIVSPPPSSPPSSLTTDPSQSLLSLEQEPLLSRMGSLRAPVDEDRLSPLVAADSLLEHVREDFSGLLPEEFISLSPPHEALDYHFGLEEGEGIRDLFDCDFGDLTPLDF

CC(CCl)OP(=O)(OC(C)CCl)OC(C)CCl (stereo not given)
inactive: all assays above

CCO[Si](CCC(F)(F)C(F)(F)C(F)(F)C(F)(F)C(F)(F)C(F)(F)F)(OCC)OCC
inactive: all assays above

O=S(=O)(OCC(F)F)C(F)(F)F
inactive: all assays above

Oc1ccc(Nc2ccccc2)cc1
active: [4] 41.8 µM | [12] 100 µM | [16] 8.42 µM
inactive: all other assays above

CC(=O)Nc1ccc(N=Nc2cc(C)ccc2O)cc1
active: [6] 17.7 µM
inactive: all other assays above

O=P(O)(O)OCCC(F)(F)C(F)(F)C(F)(F)C(F)(F)C(F)(F)C(F)(F)F
active: [16] 18.3 µM
inactive: all other assays above

O=C(O)C(F)(OC(F)(F)C(F)(OC(F)(F)C(F)(OC(F)(F)C(F)(F)C(F)(F)F)C(F)(F)F)C(F)(F)F)C(F)(F)F (stereo not given)
inactive: all assays above

O=C(O)C=C(C(F)(F)F)C(F)(F)F
inactive: all assays above

NC(=O)C(F)(F)C(F)(F)C(F)(F)C(F)(F)F
inactive: all assays above

CCCCC(CC)COP(=O)(O)OCC(CC)CCCC (stereo not given)
active: [5] 42 µM | [7] 60.6 µM
inactive: all other assays above

c1ccc(-c2ccccc2-c2ccccc2)cc1
active: [1] 0.534 µM | [4] 29.8 µM | [5] 27.7 µM | [7] 58.7 µM | [16] 3.47 µM
inactive: all other assays above

O=C(C=Cc1ccccc1)OCC=Cc1ccccc1
active: [5] 24.3 µM
inactive: all other assays above

C=CC(=O)OCC(F)(F)C(F)(F)C(F)(F)C(F)(F)C(F)(F)C(F)(F)C(F)(F)F
active: [10] 12.1 µM | [16] 21 µM
inactive: all other assays above
